This is a sample that favours compounds with a hit; in the whole collection about 4% have one here.
RAD52 anneal inh: blocks human RAD52 DNA annealing. recombinant RAD52 DNA annealing, FRET fluorescence. P43351. inhibition, % at 18.7 µM. AID 651710. 0.46% of 360,000 active;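 active = every replicate showing at least 50% inhibition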
ERAP1 inh: ERAP1 (human) enzyme inhibition; inhibition, % at 10.7 µM; recombinant ERAP1, Leu-AMC fluorescence, 60 min; AID 652197; 0.15% of 340,000 active;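 active = mean replicate inhibition of at least 30%, or all replicates individually reaching that 30% level; inactive = mean below 30% and not every replicate reaching it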;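 note: 0% = neutral control wells and 100% = L-leucinethiol positive control wells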
AF4-AF9 inh: inhibitors of human MLL-AF4/AF9 interaction | P42568 | AlphaScreen, biotin-AF4 peptide binding to FLAG-AF9 | inhibition, % at 10 µM | 0.47% of 350,000 active;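 active = every replicate reaching a set inhibition limit, whatever the replicate mean, cut at about 25% in these data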;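 note: 0% = plate neutral control median and 100% = total signal loss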
Target sequence (P42568 whole entry, looked up): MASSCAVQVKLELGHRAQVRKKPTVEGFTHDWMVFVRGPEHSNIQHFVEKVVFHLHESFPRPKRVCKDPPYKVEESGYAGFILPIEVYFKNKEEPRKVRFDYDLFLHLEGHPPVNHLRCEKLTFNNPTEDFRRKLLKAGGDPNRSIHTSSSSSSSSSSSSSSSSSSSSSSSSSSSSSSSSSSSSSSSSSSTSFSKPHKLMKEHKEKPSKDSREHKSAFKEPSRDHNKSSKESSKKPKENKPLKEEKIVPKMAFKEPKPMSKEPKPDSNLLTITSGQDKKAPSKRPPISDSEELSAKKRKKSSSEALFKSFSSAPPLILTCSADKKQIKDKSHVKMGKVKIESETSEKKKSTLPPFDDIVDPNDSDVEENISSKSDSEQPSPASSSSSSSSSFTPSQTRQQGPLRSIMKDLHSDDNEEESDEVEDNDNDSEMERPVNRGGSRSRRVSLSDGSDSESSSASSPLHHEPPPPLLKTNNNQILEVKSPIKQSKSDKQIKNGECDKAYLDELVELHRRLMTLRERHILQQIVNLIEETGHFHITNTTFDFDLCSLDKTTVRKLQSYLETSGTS
DENV2 CPE rescue: inhibitors of DENV2 cytopathic effect; 1.7% of 350,000 active; DENV2-infected cells, cytopathic effect rescue, plate reader; CPE inhibition, % at 9.99 µM; AID 651640; in the data active = CPE inhibition above about 20%, passing the limit was not always enough; tested in BHK-21 cells;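 note: 0% = median of neutral control wells and 100% = median of positive control wells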
FGF22 binding: FGF22 (human) thermal shift binding | AID 651658 | Q9HCT0 | recombinant FGF22 thermal shift, SYPRO orange fluorescence; percent of sucrose octasulfate shift, DMSO zero | 1.5% of 340,000 active | activity (Tm shift, normalised), % at 9.99 µM;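 active = mean Tm shift, scaled 0 neutral to 100 positive control, at about 1.3% or above, every replicate too, limit read from the data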
Starred values were filed as active, the others as inactive; ? = inconclusive; nt = not tested or not shown; ! = not confirmed by another sample.

SMILES	RAD52 anneal inh	ERAP1 inh	AF4-AF9 inh	DENV2 CPE rescue	FGF22 binding
C[C@@H]1CN([C@H](C)CO)C(=O)c2cc(C#CC3CC3)cnc2O[C@H]1CN(C)C(=O)Nc1ccccc1	2	5	-2	31*	0
C[C@@H]1CN([C@H](C)CO)S(=O)(=O)c2ccc(C#CC3(O)CCCC3)cc2O[C@H]1CN(C)C(=O)Cc1cccnc1	6	0	0	-5	0
CCOC(=O)c1c[nH]n2c(=S)ncnc12	-16	2	7	-6	43*
C[C@@H]1CN([C@@H](C)CO)C(=O)Cc2cc(NC(=O)Cc3cn(C)c4ccccc34)ccc2O[C@@H]1CN(C)Cc1ccc(C(F)(F)F)cc1	1	-1	-5	77*	0
COC(=O)[C@H]1[C@H](CO)[C@H]2Cn3c(ccc(-c4ccncc4)c3=O)[C@H]2N1CC1CCCC1	-41	9	-3	-8	nt
Cc1noc(C)c1NC(=O)N(C)C[C@H]1Oc2ccc(N(C)C)cc2C(=O)N([C@@H](C)CO)C[C@H]1C	-10	2	2	21*	0
CCOC(=O)CCCCCC(=O)Nc1ccc2c(c1)CC(=O)N([C@@H](C)CO)C[C@H](C)[C@@H](CN(C)C(=O)Nc1ccc3c(c1)OCO3)O2	-19	-6	-10	46*	0
C[C@H]1CCCCO[C@H](CN(C)C(=O)CCCN(C)C)[C@@H](C)CN([C@@H](C)CO)C(=O)c2cc(NC(=O)Nc3ccc(F)cc3)ccc2O1	44	-7	-1	7	-1
COc1ccc(NC(=O)N(C)C[C@H]2OCCCC[C@@H](C)Oc3ccc(NS(C)(=O)=O)cc3C(=O)N([C@H](C)CO)C[C@H]2C)cc1	7	5	-4	95*	0
COc1ccc2c3c([nH]c2c1)[C@H](CO)N(C(=O)C1CCCC1)CC31CCN(Cc2nccs2)CC1	20	0	0	-1	0
CCc1cc(-c2n[nH]c(C)c2-c2nc3ccccc3n2C)c(O)cc1O	4	6	2	4	0
CO[C@H]1CN(C)C(=O)c2cc(NC(=O)NC3CCCCC3)ccc2OC[C@H](C)N(CC2CC2)C[C@@H]1C	5	0	0	-10	0
Cc1ccc(-c2cnc3c(c2)C(=O)N([C@H](C)CO)C[C@H](C)[C@@H](CN(C)C(=O)Cc2ccncc2)O3)cc1	-17	0	0	27*	0
Cc1[nH]nc2c1C(c1cccs1)C1=C(CC(C)(C)CC1=O)N2 (centres undefined)	-10	-2	0	1	0
CCCCN(CCCC)C(=O)CN(C)S(=O)(=O)c1ccc2c(c1)n(C)c(=O)c(=O)n2C	-16	0	7	16	0
C[C@@H]1CN([C@H](C)CO)C(=O)c2cccc(NC(=O)CCCCCC(=O)Nc3ccccc3N)c2O[C@H]1CN(C)Cc1ccc(-c2ccccc2)cc1	-3	0	0	-4	0
COCC(=O)Nc1ccc2c(c1)C(=O)N(C)C[C@@H](OC)[C@H](C)CN(C(C)=O)[C@H](C)CO2	4	1	-3	102*	0
O=C(CC1CC1)N1CC2(C1)[C@H](c1ccccc1)[C@H](CO)N2CC1CCOCC1	10	-1	-5	-13	0
CNc1cccc2c1C(=O)c1ccccc1C2=O	-23	-2	6	-9	0
Cc1cc(F)ccc1C(O)c1ncc(-c2ccccc2C(F)(F)F)[nH]1 (centres undefined)	-1	6	2	60*	0
CN1CC(COCc2ccccc2)Oc2ccccc2S1(=O)=O (centres undefined)	-16	nt	-1	8	0
COc1ccc2c3c(n(C)c2c1)[C@H](CO)NCC31CN(C(=O)Nc2ccc3c(c2)OCO3)C1	12	0	-1	-1	0
C[C@H](CO)N1C[C@H](C)[C@H](CN(C)S(=O)(=O)c2cn(C)cn2)OCCCC[C@H](C)Oc2ccc(NC(=O)Nc3cccc4ccccc34)cc2C1=O	-17	1	0	2	-1
Nc1ncnc2c(C3OC(CO)C(O)C3O)scc12 (centres undefined)	5	-2	0	2	43*
O=C(N[C@H]1CC[C@@H](CCNC(=O)C2CCCCC2)O[C@@H]1CO)c1ccncc1	-7	-1	2	24*	0
SMILES	RAD52 anneal inh	ERAP1 inh	AF4-AF9 inh	DENV2 CPE rescue	FGF22 binding
O=C(NCc1cccnc1)c1c(O)c2cccc3c2n(c1=O)CCC3	-8	-2	-1	-1	43*
C[C@@H]1CN([C@@H](C)CO)C(=O)Cc2cc(NS(=O)(=O)c3cn(C)cn3)ccc2O[C@@H]1CN(C)C(=O)Nc1cccc2ccccc12	-8	1	-4	-3	0
C[C@@H]1CN([C@@H](C)CO)C(=O)c2cccc(NC(=O)Nc3ccccc3)c2O[C@@H]1CN(C)C(=O)Nc1ccc(C(F)(F)F)cc1	-7	0	-1	38*	0
O=C(Nc1ccccc1)/C(=C\c1ccccc1)NC(=O)c1ccco1	-11	2	nt	6	0
CC(C)Cc1nnc(NC(=O)Cc2cccs2)s1	-33	5	0	-3	43*
CCOP(=O)(OCC)C(NC(=O)Nc1c(C)cc(C)cc1C)c1ccccc1 (centres undefined)	-1	3	-1	-2	43*
COc1cc(OC)cc(-c2oc(=O)c3cc(OC)c(OC)cc3c2C#CCCO)c1	-7	2	nt	30*	0
Cc1ccc(S(=O)(=O)Nc2ccc3c(c2)CC(=O)N([C@@H](C)CO)C[C@@H](C)[C@H](CN(C)Cc2ccc(C(=O)O)cc2)O3)cc1	1	-2	-6	3	0
CC(=O)NC(c1cccs1)c1cc([N+](=O)[O-])c2cccnc2c1O (centres undefined)	-23	2	2	87*	0
C[C@@H]1CN([C@H](C)CO)C(=O)c2cc(NC(=O)CCC(F)(F)F)ccc2O[C@@H](C)CCCCO[C@H]1CN(C)S(=O)(=O)c1cccs1	-34	2	-2	0	0
C/C(=N\N1CCN(C)CC1)c1ccc(OC(F)F)cc1	-4	-3	-1	5	43*
COc1cccc(-c2ccc3n(c2=O)C[C@H]2[C@H](CO)[C@@H](C(=O)N4CCOCC4)N[C@@H]32)c1	-15	2	0	?	0
C#Cc1ccc([C@H]2C=C(C(=O)OCC=C)O[C@@H](OCC)[C@@H]2CCCO)cc1	-9	1	0	49*!	0
COc1ccc2c3c([nH]c2c1)[C@@H](CO)N(C)CC31CN(C(=O)C2CC2)C1	-14	4	-3	2	0
CCS(=O)(=O)N1CCCCN2[C@H](CO)[C@H](c3ccc(-c4ccc(C#N)cc4)cc3)[C@@H]2C1	-44	23	0	-1	0
CO[C@H]1CC[C@H]2CCOc3ccc(C#N)cc3C(=O)N(C)C[C@H](OC)[C@@H](C)C(=O)N(C)C[C@H]1O2	-5	0	3	5	0
CCS(=O)(=O)N1CC(=O)N2[C@H](CO)[C@@H](c3ccc(C#CCC(C)C)cc3)[C@@H]2C1	-8	4	4	48*	1
COCC(=O)N1[C@@H](CO)[C@@H](c2ccccc2)C12CN(C(=O)c1ccc(F)cc1)C2	-7	-2	-4	3	0
Cc1c(O)ccc2c(CN3CCOCC3)cc(=O)oc12	-17	-40	1	8	0
O=C(CSC(=S)N1CCOCC1)Nc1ncc2c(n1)CC(c1ccco1)CC2=O (centres undefined)	-13	-4	-1	30*	0
